# Experimental data taken from PubChem BioAssay.
# Where “and” joins values, the source holds several entries; their conditions need not be identical. Equal entries are not always repeated. Unmarked numbers belong to inactive results. Calls of active or inactive are those of the source. Rule as the data show it, unless noted: active = inhibition above about 28%; inactive = the rest.
# How the values were obtained:
# [1] = StAR promoter reporter inhibitors, counter-screen for LRH-1 inverse agonist project, cell-based, luminescence, high throughput (AID 651611); settings: StAR promoter luciferase reporter counterscreen, at 3.6 µM, active compounds read high
# [2] = biological target: Nuclear receptor subfamily 5 group A member 2 (Homo sapiens) (UniProt O00482); assay: NR5A2 activity suppression in reporter cells – cell-based, luminescence, confirmation (AID 651613; in the data active = inhibition above about 42%;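 also: HEK293T cells co-transfected with LRH-1 and StAR promoter luciferase reporter; 0% = vehicle wells and 100% = parental cells lacking receptor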); settings: cell-based LRH-1 luciferase reporter, inverse agonism; at 3.6 µM; active compounds read high
# [3] = biological target: Steroidogenic factor 1 (Homo sapiens) (UniProt Q13285); assay: inverse agonism at SF1 nuclear receptor – cell-based, luminescence, high throughput, counter-screen for LRH-1 inverse agonist project (AID 651614; in the data active = inhibition above about 44%;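 also: cells cotransfected with StAR promoter reporter and SF1 expression vector; 0% = vehicle on cells with receptor and 100% = vehicle on cells lacking receptor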); settings: cell-based SF1 luciferase reporter, at 3.6 µM, active compounds read high
# [4] = compounds suppressing VP16-driven luciferase signal – cell-based, luminescence, high throughput, counter-screen for LRH-1 inverse agonist project (AID 651615; in the data active = inhibition above about 33%); settings: Gal4-VP16 luciferase reporter cells, at 3.6 µM, active compounds read high
# Steroidogenic factor 1 (Homo sapiens), sequence (Q13285 whole entry, looked up, the tested form may be a part): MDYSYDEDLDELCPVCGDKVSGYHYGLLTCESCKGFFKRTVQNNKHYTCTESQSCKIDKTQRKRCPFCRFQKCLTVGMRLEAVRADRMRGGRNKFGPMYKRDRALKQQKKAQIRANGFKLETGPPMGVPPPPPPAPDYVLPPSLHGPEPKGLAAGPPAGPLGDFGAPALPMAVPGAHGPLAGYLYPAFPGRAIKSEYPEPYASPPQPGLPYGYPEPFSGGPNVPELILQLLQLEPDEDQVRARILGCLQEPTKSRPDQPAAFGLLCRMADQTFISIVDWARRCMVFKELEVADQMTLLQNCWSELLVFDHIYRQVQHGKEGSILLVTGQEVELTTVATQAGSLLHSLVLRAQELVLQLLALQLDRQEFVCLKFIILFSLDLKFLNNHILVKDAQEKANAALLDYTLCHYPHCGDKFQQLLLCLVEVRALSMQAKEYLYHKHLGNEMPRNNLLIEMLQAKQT
# Nuclear receptor subfamily 5 group A member 2 (Homo sapiens), sequence (O00482 whole entry, looked up): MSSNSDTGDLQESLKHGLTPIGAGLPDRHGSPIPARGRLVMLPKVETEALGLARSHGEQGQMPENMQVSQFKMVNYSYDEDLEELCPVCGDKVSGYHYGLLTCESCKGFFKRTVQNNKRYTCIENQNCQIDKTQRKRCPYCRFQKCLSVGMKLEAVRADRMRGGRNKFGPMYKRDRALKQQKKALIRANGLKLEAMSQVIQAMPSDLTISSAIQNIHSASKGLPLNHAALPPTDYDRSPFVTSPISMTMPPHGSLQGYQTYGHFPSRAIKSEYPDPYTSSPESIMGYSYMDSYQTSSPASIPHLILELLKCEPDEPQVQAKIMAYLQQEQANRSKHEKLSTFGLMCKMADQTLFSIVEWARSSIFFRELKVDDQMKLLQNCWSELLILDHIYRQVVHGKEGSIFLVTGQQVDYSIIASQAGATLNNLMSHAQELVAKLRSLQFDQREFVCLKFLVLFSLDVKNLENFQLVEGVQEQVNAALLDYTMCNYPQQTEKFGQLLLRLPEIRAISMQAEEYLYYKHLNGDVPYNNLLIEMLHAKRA
Compound,inhibition [1],inhibition [2],inhibition [3],inhibition [4]
O=C(CN1C(=O)NC2(CCCCCC2)C1=O)Nc1ccc([N+](=O)[O-])cc1,25.1%,63.1% (active),59.6% (active),9.06%
CCOC(=O)c1cc(-c2ccncc2)nc2c1c(C)nn2-c1ccccn1,14.2%,44.6% (active),48% (active),13.1%
C[C@@H]1CN([C@@H](C)CO)S(=O)(=O)c2ccc(-c3ccc(C#N)cc3)cc2O[C@@H]1CN(C)Cc1ccccn1,24.5%,51.8% (active),48% (active),-14.3%
O=[N+]([O-])c1cnccc1Nc1cccc(F)c1,11.5%,62.3% (active),55.1% (active),10%
CCCN1Cc2cccc(C(=O)NC(C)c3cccs3)c2C1=O (configuration not stated),-7.74%,38.5%,27.5%,0.87%
Cc1ccc(C)c(NC(=O)CSc2nc3[nH]ncc3c(=O)[nH]2)c1,6.04%,58.1% (active),56% (active),7.57%
CCn1c(=NC(=O)CCS(=O)(=O)c2ccccc2)sc2cccc(OC)c21,6.25%,108% (active),70.3% (active),69.2% (active)
CC(=O)N1CCc2c(sc(NC(=O)c3ccc([N+](=O)[O-])o3)c2C#N)C1,-28.6%,36%,43.8% (active),-119%
CCC(C)NC(=O)c1ccc2c(c1)N(Cc1ccccc1)C(=O)CS2 (configuration not stated),7.12%,49.2% (active),51.5% (active),3.22%
Cc1c(C#N)c(O)n(CCO)c(=O)c1N=Nc1ccccc1,13.4%,44.4% (active),41.7%,6.91%
COc1ccc(C(NC(=O)C(C)C)c2ccc3cccnc3c2O)cc1 (configuration not stated),84.5% (active),103% (active),91.8% (active),87.7% (active)
Cc1ccccc1NC(=O)c1ccc([N+](=O)[O-])o1,8.33%,64.8% (active),57.6% (active),-16%
Cc1ccc(NC(=O)COC(=O)CCC2CCCC2)c(Br)c1,5.75%,40.9%,46.2% (active),-5.49%
CCS(=O)(=O)Nc1cccc(-c2ccc3nnc(-c4cccnc4)n3n2)c1,21.7%,52.1% (active),49.5% (active),-31.6%
CCC(=O)Nc1ccc(NC(=O)CSc2nc3c(c(=O)n(C)c(=O)n3C)n2CC)cc1,34.6% (active),58.8% (active),58.3% (active),-17.8%
Cc1cc(C)nc(SCC(=O)Nc2ccc(N3CCOCC3)c(Cl)c2)n1,-5.17%,67.5% (active),59.8% (active),35.7% (active)
NS(=O)(=O)c1ccc(CCNC(=O)COc2ccc3c4c(c(=O)oc3c2)CCC4)cc1,13.4%,41.7% (active),38.2%,-15.4%
O=C(NCC1CCCO1)c1ccc(NC(=O)c2cccc([N+](=O)[O-])c2)cc1 (configuration not stated),3.83%,56.2% (active),54% (active),-2.03%
Cc1cnc(NC(=O)CCCc2nc3ccccc3s2)s1,45.5% (active),73.1% (active),42.5%,29.4%
CCCCNC(=O)COC(=O)c1c2c(nc3ccccc13)/C(=C\c1cccs1)CC2,-10.4%,34.9%,12.3%,26.5%
CC1(C(=O)NCc2ccc(Cl)cc2)CCN1C(=O)Cc1ccc(Cl)cc1Cl (configuration not stated),16%,44.1% (active),46.5% (active),4.22%
C[n+]1c2cc(N)ccc2cc2ccc(N)cc21,34.8% (active) and 28.5% (active),109% (active) and 105% (active),79.5% (active) and 66.7% (active),95.3% (active) and 92.1% (active)
Cc1onc(-c2c(F)cccc2Cl)c1C(=O)O/N=C(\N)c1ccc([N+](=O)[O-])o1,11.6%,70.9% (active),60.4% (active),-7.18%
